Out of some 5,500 compounds screened, about 2,000 (36%) were called active. Not shown: some 18% with an inconclusive outcome. No stated cut-off is given here; in the data, active means normalized growth mostly below about 0.91 (no sharp cut-off); inconclusive means no clear call, values can overlap the other calls; inactive means mostly above about 0.92. Some of the results follow.
Test: chemical genetic growth profiling, strain panel (AID 1159580);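 further: tested at 20 µM; growth read once vehicle control cultures reached saturation at 30 °C; 1 = growth at the plate median or of vehicle wells; lower values mean less growth of the strain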
Conditions: S. cerevisiae deletion strains, growth OD

Measured: normalized growth

O=C(NC(Cc1cc(=O)[nH]c2ccccc12)C(=O)O)c1ccc(Cl)cc1 (stereo unspecified)
inactive: locus YAL021C, strain ccr4, active compounds read low 1.01 | locus YAL026C, strain drs2, active compounds read low 1 | locus YAL030W, strain snc1, active compounds read low 1 | locus YBL061C, strain skt5, active compounds read low 1 | locus YBR009C, strain hhf1, active compounds read low 1.01 | locus YBR023C, strain chs3, active compounds read low 1.01 | locus YBR171W, strain sec66, active compounds read low 0.992 | locus YBR231C, strain swc5, active compounds read low 0.994 | locus YBR279W, strain paf1, active compounds read low 0.997 | locus YCL011C, strain gbp2, active compounds read low 1 | locus YCL016C, strain dcc1, active compounds read low 0.994 | locus YCL061C, strain MRC1, active compounds read low 0.994 | locus YCL069W, strain vba3, active compounds read low 1 | locus YCR088W, strain abp1, active compounds read low 0.994 | locus YDL005C, strain med2, active compounds read low 1 | locus YDL040C, strain nat1, active compounds read low 1 | locus YDR001C, strain nth1, active compounds read low 0.997 | locus YDR069C, strain doa4, active compounds read low 1 | locus YDR137W, strain rgp1, active compounds read low 0.969 | locus YDR159W, strain sac3, active compounds read low 1.01 | locus YDR195W, strain ref2 0.972 | locus YDR297W, strain sur2, active compounds read low 1.01 | locus YDR334W, strain swr1, active compounds read low 1.02 | locus YDR335W, strain msn5, active compounds read low 1 | locus YDR392W, strain spt3, active compounds read low 1.03 | locus YEL003W, strain gim4, active compounds read low 0.998 | locus YEL037C, strain rad23, active compounds read low 0.982 | locus YEL061C, strain CIN8 (second series), active compounds read low 1 | locus YER015W, strain faa2, active compounds read low 1.01 | locus YER016W, strain bim1, active compounds read low 1 | locus YER111C, strain swi4, active compounds read low 0.999 | locus YER155C, strain BEM2 (second series), active compounds read low 1 | locus YFR010W, strain ubp6, active compounds read low 0.995 | locus YGL167C, strain pmr1, active compounds read low 1.01 | locus YGL173C, strain kem1, active compounds read low 1.01 | locus YGL227W, strain vid30, active compounds read low 1 | locus YGL240W, strain doc1, active compounds read low 0.998 | locus YGL253W, strain hxk2, active compounds read low 1 | locus YHR013C, strain ard1, active compounds read low 1 | locus YHR027C, strain rpn1, active compounds read low 0.996 | locus YHR030C, strain SLT2, active compounds read low 0.993 | locus YHR079C, strain IRE1, active compounds read low 0.99 | locus YHR142W, strain chs7, active compounds read low 0.986 | locus YJL092W, strain hpr5, active compounds read low 0.998 | locus YJL095W, strain BCK1 (second series), active compounds read low 0.997 | locus YJL095W, strain BCK1, active compounds read low 0.988 | locus YJL115W, strain asf1, active compounds read low 1 | locus YJL129C, strain trk1, active compounds read low 1 | locus YJL154C, strain vps35, active compounds read low 1 | locus YJL164C, strain tpk1, active compounds read low 1 | locus YJL166W, strain qcr8, active compounds read low 0.995 | locus YJR066W, strain TOR1, active compounds read low 0.913 | locus YKL160W, strain elf1, active compounds read low 0.998 | locus YKR026C, strain gcn3, active compounds read low 0.994 | locus YKR091W, strain srl3, active compounds read low 1 | locus YLL001W, strain dnm1, active compounds read low 0.997 | locus YLL026W, active compounds read low 1 | locus YLL041C, strain sdh2, active compounds read low 0.997 | locus YLR027C, strain aat2, active compounds read low 0.994 | locus YLR113W, strain HOG1, active compounds read low 0.995 | locus YLR221C, strain rsa3, active compounds read low 0.999 | locus YLR258W, strain gsy2, active compounds read low 1 | locus YLR262C, strain YPT6 (second series), active compounds read low 1 | locus YLR320W, strain mms22, active compounds read low 0.996 | locus YLR342W, strain FKS1, active compounds read low 0.991 | locus YLR357W, strain rsc2, active compounds read low 0.993 | locus YLR370C, strain arc18, active compounds read low 1 | locus YLR384C, strain iki3, active compounds read low 0.998 | locus YML120C, strain ndi1, active compounds read low 1 | locus YMR058W, strain fet3, active compounds read low 1.01 | locus YMR125W, strain sto1, active compounds read low 1.01 | locus YMR129W, active compounds read low 0.983 | locus YMR205C, strain PFK2, active compounds read low 0.997 | locus YMR231W, strain pep5, active compounds read low 1.01 | locus YNL071W, strain lat1, active compounds read low 1.01 | locus YNL183C, strain NPR1, active compounds read low 0.934 | locus YNL209W, strain ssb2, active compounds read low 1 | locus YNL248C, strain rpa49, active compounds read low 0.994 | locus YNL322C, strain KRE1 (second series), active compounds read low 0.992 | locus YNR049C, strain mso1, active compounds read low 0.986 | locus YOR001W, strain rrp6, active compounds read low 0.988 | locus YOR070C, strain gyp1, active compounds read low 1.01 | locus YOR080W, strain dia2, active compounds read low 0.998 | locus YOR083W, strain WHI5, active compounds read low 1 | locus YOR106W, strain vam3, active compounds read low 0.993 | locus YOR231W, strain MKK1, active compounds read low 0.988 | locus YOR265W, strain rbl2, active compounds read low 1 | locus YOR270C, strain vph1, active compounds read low 1.03 | locus YOR290C, strain snf2, active compounds read low 1.01 | locus YPL051W, strain arl3, active compounds read low 1.01 | locus YPL078C, strain atp4, active compounds read low 0.999 | locus YPL106C, strain sse1, active compounds read low 1.01 | locus YPL240C, strain hsp82, active compounds read low 0.982 | locus YPL256C, strain CLN2, active compounds read low 1.01

Brc1c(NC2=NCCN2)ccc2nccnc12
inactive: locus YAL040C, strain CLN3, active compounds read low 1.01 | locus YCL061C, strain MRC1 (second series), active compounds read low 1 | locus YDR363W, strain ESC2, active compounds read low 1 | locus YER002W, strain NOP16, active compounds read low 1.01 | locus YGR229C, strain SMI1, active compounds read low 1.01 | locus YMR307W, strain GAS1, active compounds read low 0.994 | locus YNL175C, strain NOP13, active compounds read low 0.989 | locus YNL197C, strain WHI3, active compounds read low 0.981 | locus YNL224C, strain SQS1, active compounds read low 0.994 | locus YNL322C, strain KRE1, active compounds read low 1 | locus YOR083W, strain WHI5 (second series), active compounds read low 1 | locus YPL241C, strain CIN2, active compounds read low 1

Reference: PubChem BioAssay AID1159580 (chemical genetic matrix, 2015)
